Data: PubChem BioAssay (NCI)
Several values for one entry are separate records, joined by “and”; a condition that tells them apart may be missing. Equal values may be shown once. This is part of a sample that, as a whole, favours compounds with a hit. Of some 83,000 tested, about 20% had one in any assay.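 Testing used 96-well plates and a 48-hour single-concentration exposure. Example: -40 means 40% of the starting cells died.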 Activity calls are given as the source filed them. How the source made its calls: active means growth percent below 10; inactive means the rest.

The molecules below were run on HL-60(TB) leukemia (assay: NCI-60 one-dose screen, 48 h (100 = growth as untreated, 0 = no growth, -100 = all killed)). Details: 10 µM unless noted.
In the case of NC(=O)CSSCC(N)=O, the growth is reported as 9.36% (active).
In the case of NC(=S)NNC1CCCCC1, the growth is reported as 67.3% (inactive).
In the case of CNC(=O)c1cc(Oc2ccc(CC(=O)Nc3cc(C(C)(C)C)cn3C)cc2)ccn1, the growth is reported as 77.5% (inactive).
C/C(=N\NC(=O)c1sc(=S)n(C)c1N)c1cc2ccccc2o1 was tested, and the growth was 26.6% (inactive).
CCOC(=S)SCc1ccc(Cl)cc1 was tested, and the growth was 65.8% (inactive).
In the case of CCOC(=O)C1=C(C)N=C2Sc3cc(OC(F)(F)F)ccc3N2[C@H]1c1ccccn1, the growth is reported as 46.9% (inactive).
With CN(C)c1ccc2nc3ccc(=[N+](C)C)cc-3sc2c1 the growth was 0.249% (active) and -38.6% (active) and 19.8% (inactive).
In the case of CCN(CC)CCNC(=O)c1ccc(NCN2C(=O)NC(c3ccccc3)(c3ccccc3)C2=O)cc1, the growth is reported as 107% (inactive) and 105% (inactive).
CC(C)(C)OC[C@@H]1N=C(c2ccc(Br)cc2)Nc2nc3ccccn3c2C1=O was tested, and the growth was 33.1% (inactive).
In the case of CCN(CC)CCNCC(=O)Oc1ccc(/C=C/C(=O)CC(=O)/C=C/c2ccc(OC(=O)CNCCN(CC)CC)c(OC)c2)cc1OC, the growth is reported as -22.6% (active).
With CC1=C(/C=C/C(C)=C/C=C/C(C)=C/C(=O)O)C(C)(C)CCC1 the growth was 79.2% (inactive) and 46.2% (inactive) and 67% (inactive).
For CC1(C)CCC(S(=O)(=O)c2ccc3c(c2)/C(=N\O)c2cc(S(=O)(=O)N4CCC(O)(c5cccc(C(F)(F)F)c5)CC4)ccc2-3)CC1, the growth was -67.5% (active).
With O=C(Nc1cccc(-n2ccc3c(NC(=O)c4ccccc4)nccc32)c1)c1ccc(N2CCOCC2)c(C(F)(F)F)c1 the growth was -7.22% (active).
